Outcome and AC50 data for ten compounds are collected here from PubChem BioAssay (EPA / NIEHS).

Each structure is given as a SMILES string. Inconclusive results are not listed. Activity calls are given as the source filed them. How the source made its calls, unless noted: active means hit-call score of the fitted dose curve at least 0.9, where 1 is the maximum; inactive means score below 0.9.

For assay [1], the target named is Oxysterols receptor LXR-alpha (Homo sapiens) (UniProt Q13133). The assay is described as follows: ATG_LXRa_TRANS: Attagene TRANS-FACTORIAL HepG2 Assay for human Liver X Receptor alpha (LXRa) (AID 2282980; active means hit-call score of the fitted dose curve at least 0.9, where 1 is the maximum). As to conditions: HepG2 Attagene TRANS reporter, LXRa transactivation. In short, it runs like this:
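Read-out: reporter transcript levels by RT-PCR plus capillary electrophoresis, fluorescence intensity. Transiently transfected HepG2, exogenous NR-GAL4 chimera, GAL4-UAS reporters; 24 h compound exposure. Activity = increase over DMSO negative control.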

Assay [2] addresses Hepatocyte nuclear factor 4-alpha (Homo sapiens) (UniProt P41235). As to the kind of experiment: ATG_HNF4a_TRANS: Attagene TRANS-FACTORIAL HepG2 Assay for human Hepatocyte Nuclear Factor 4 alpha (HNF4a) (AID 2282982; active means hit-call score of the fitted dose curve at least 0.9, where 1 is the maximum). Conditions: HepG2 HNF4a transactivation reporter, mRNA readout. In short, it runs like this: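 Endpoint reflects transcriptional activation of a GAL4-UAS reporter by an HNF4a-GAL4 chimera in transfected HepG2 cells, 24 h post-dosing. Fluorescence from RT-PCR products separated by capillary electrophoresis; DMSO baseline.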

For assay [3], the target named is Transcriptional activator Myb (Homo sapiens) (UniProt P10242). As to the kind of experiment: ATG_Myb_CIS: Attagene CIS-FACTORIAL HepG2 Assay for human Myeloblastosis (Myb) Proto-Oncogene Transcription Factor (AID 2282986). As to conditions: HepG2 Attagene CIS-FACTORIAL Myb reporter transcription; actives raise or lower the signal. In short, it runs like this: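 Fluorescence signals from capillary electrophoresis of RT-PCR-amplified reporter cDNA give the read-out. Cells: HepG2 transfected with multiple cis-regulated reporter units. Exposure lasts 24 hours; DMSO defines baseline for gain or loss of signal.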

Assay [4] has as its target Nuclear respiratory factor 1 (Homo sapiens) (UniProt Q16656). The assay is described as follows: ATG_NRF1_CIS: Attagene CIS-FACTORIAL HepG2 Assay for human Nuclear Respiratory Factor 1 (NRF1) Orphan Gene (AID 2282987). As to conditions: HepG2 NRF1 cis-element reporter, Attagene multiplex; actives raise or lower the signal. Put shortly: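 Transcriptional reporter readout, one component of a 52-endpoint multiplexed HepG2 panel. Exposure 24 h; mRNA detected via RT-PCR and fluorescent capillary electrophoresis; fitting in both directions against DMSO.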

Assay [5] in a line: ATG_NFI_CIS: Attagene CIS-FACTORIAL HepG2 Assay for human Nuclear Factor I (NFI) (AID 2282989). Conditions: HepG2 cis-regulatory reporter, NFI response element transcription; actives raise or lower the signal. Put shortly: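 Multiplexed cis-reporter system in human HepG2 cells reports native TF activity as reporter mRNA induction 24 h post-dose. Fragments labelled with 6-FAM, HpaI-digested and resolved by capillary electrophoresis; activity fitted both directions versus DMSO.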

Assay [6] has as its target Myc proto-oncogene protein (Homo sapiens) (UniProt P01106). The assay is described as follows: ATG_Myc_CIS: Attagene CIS-FACTORIAL HepG2 Assay for human Myelocytomatosis (Myc) Proto-Oncogene Transcription Factor (AID 2282990). Conditions: HepG2, Attagene cis-reporter transcription factor activity; actives raise or lower the signal. Put shortly:
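Transiently transfected HepG2 cells bearing cis-promoter reporter units for endogenous transcription factors; 24 h exposure. Reporter mRNA measured by RT-PCR, 6-FAM primer extension, HpaI cut and capillary electrophoresis; bidirectional fit relative to DMSO.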

Assay [7] in a line: ATG_NF_kB_CIS: Attagene CIS-FACTORIAL HepG2 Assay for human Nuclear Factor Kappa B (NF-kB) (AID 2282991). As to conditions: HepG2 Attagene cis-factorial NF-kB reporter mRNA; actives raise or lower the signal. In short, it runs like this:
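HepG2, transient multi-reporter transfection, cis promoter elements (endogenous TFs). 24 h exposure. Total RNA → RT → PCR → 6-FAM label → HpaI → CE. Gain/loss vs DMSO.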

Assay [8] in a line: ATG_NRF2_ARE_CIS: Attagene CIS-FACTORIAL HepG2 Assay for human Nuclear Factor Erythroid 2 Related Factor 2 (NFR2) response to Antioxidant Response Elements (ARE) (AID 2282992). Conditions: HepG2 Attagene ARE/NRF2 reporter, transcription factor activity; actives raise or lower the signal. In short, it runs like this: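 Endogenous transcription factor activity in human liver HepG2 cells is tracked via a cis-element-driven reporter within a multiplexed set. mRNA induction is read by RT-PCR and capillary electrophoresis after 24 h, with DMSO as baseline.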

The nature of assay [9]: ATG_Oct_MLP_CIS: Attagene CIS-FACTORIAL HepG2 Assay for human Octamer-Binding Transcription Factor (Oct) (AID 2282993). Conditions: HepG2 Attagene cis-factorial Oct reporter, mRNA; actives raise or lower the signal. In short, it runs like this: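 After 24 h compound exposure, transfected HepG2 cells were lysed for total RNA; reporter-specific cDNA was PCR-amplified, fluorescently labelled and sized by capillary electrophoresis. Bidirectional curve fitting used DMSO as baseline.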

The target of assay [10] is Cellular tumor antigen p53 (Homo sapiens) (UniProt P04637). The assay is described as follows: ATG_p53_CIS: Attagene CIS-FACTORIAL HepG2 Assay for human p53 Transcription Factor (AID 2282994). Conditions: HepG2 p53 cis-element reporter, Attagene mRNA; actives raise or lower the signal. Put shortly:
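Steps: transfect HepG2 with multiplexed cis reporter constructs; dose chemicals 24 h; extract RNA, reverse-transcribe, PCR-amplify reporter sequences; FAM-label, HpaI-digest, resolve fragments by CE. Activity fitted both directions relative to DMSO.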

A short description of assay [11]: ATG_M_32_TRANS: Attagene TRANS-FACTORIAL HepG2 Assay for M32 Transcription Factor (Internal Marker) (AID 2282984; active means hit-call score of the fitted dose curve at least 0.9, where 1 is the maximum;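 further: transcript level of a background control reporter unit measured by RT-PCR and capillary electrophoresis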). As to conditions: HepG2 Attagene TRANS M32 internal marker reporter. In short, it runs like this:
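Internal-marker readout from a multiplexed transcription reporter panel. HepG2 cells were transfected with GAL4-UAS reporter units, treated 24 hours, and reporter transcript levels determined by fluorescence after RT-PCR and capillary separation.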

Assay [12] is described as follows: BSK_3C_TissueFactor: BioMAP Diversity Plus: 3C Assay for Tissue Factor Biomarker Activity (AID 2282997). Conditions: BioMAP 3C HUVEC, tissue factor biomarker readout; actives raise or lower the signal. In short, it runs like this: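 HUVEC, 3C system, 24 h post-dose; Tissue Factor by ELISA; bidirectional fit vs DMSO baseline.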
Assay [13] is described as follows: BSK_3C_uPAR: BioMAP Diversity Plus: 3C Assay for Urokinase-type plasminogen activator receptor (uPAR) Biomarker Activity (AID 2282998). As to conditions: BioMAP 3C HUVEC, uPAR biomarker ELISA; actives raise or lower the signal. In short, it runs like this:
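Values derive from bidirectional curve fitting relative to DMSO, which served as baseline of activity. uPAR was measured by ELISA in human umbilical vein endothelial primary cultures 24 h after compound addition.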

A short description of assay [14]: BSK_3C_VCAM1: BioMAP Diversity Plus: 3C Assay for Vascular cell adhesion molecule 1 (VCAM1) Biomarker Activity (AID 2282999). Conditions: BioMAP 3C HUVEC, VCAM1 ELISA, cytokine-stimulated; actives raise or lower the signal. Put shortly: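 HUVEC primary cells, 24 h compound exposure; VCAM-1 by ELISA; gain/loss of signal fitted bidirectionally vs DMSO baseline.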

Assay [15] concerns the target Oxysterols receptor LXR-beta (Homo sapiens) (UniProt P55055). As to the kind of experiment: ATG_LXRb_TRANS: Attagene TRANS-FACTORIAL HepG2 Assay for human Liver X Receptor beta (LXRb) (AID 2282981; active means hit-call score of the fitted dose curve at least 0.9, where 1 is the maximum). As to conditions: HepG2 Attagene TRANS GAL4-LXRb reporter, mRNA. In short, it runs like this: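 Multiplexed reporter assay, HepG2, 24 h dosing. Fluorescence of labelled RT-PCR products after capillary electrophoresis gives transcript level; positive fitting direction relative to DMSO.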

The nature of assay [16]: ATG_M_06_TRANS: Attagene TRANS-FACTORIAL HepG2 Assay for M06 Transcription Factor (Internal Marker) (AID 2282983; active means hit-call score of the fitted dose curve at least 0.9, where 1 is the maximum). As to conditions: HepG2 Attagene TRANS M06 internal marker reporter. Put shortly:
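Read-out: fluorescent reporter cDNA fragments resolved by capillary electrophoresis after RT-PCR and HpaI cut. Source cells were HepG2 carrying transfected multi-reporter GAL4 constructs, dosed 24 h. Increase over DMSO control analysed.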

Assay [17] deals with Nuclear receptor subfamily 4 group A member 2 (Homo sapiens) (UniProt P43354). As to the kind of experiment: ATG_NURR1_TRANS: Attagene TRANS-FACTORIAL HepG2 Assay for human Nuclear Receptor Related Protein 1 (NURR1) (AID 2282985; active means hit-call score of the fitted dose curve at least 0.9, where 1 is the maximum). Conditions: HepG2 Attagene TRANS reporter, mRNA readout. In short, it runs like this:
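Endpoint: reporter mRNA increase relative to DMSO. HepG2 cells transfected with reporter units, treated 24 h; RNA processed by RT-PCR, labelling, HpaI digestion and capillary electrophoresis.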

Sequence of Oxysterols receptor LXR-alpha (Homo sapiens) (Q13133 whole entry, looked up, the tested form may be a part): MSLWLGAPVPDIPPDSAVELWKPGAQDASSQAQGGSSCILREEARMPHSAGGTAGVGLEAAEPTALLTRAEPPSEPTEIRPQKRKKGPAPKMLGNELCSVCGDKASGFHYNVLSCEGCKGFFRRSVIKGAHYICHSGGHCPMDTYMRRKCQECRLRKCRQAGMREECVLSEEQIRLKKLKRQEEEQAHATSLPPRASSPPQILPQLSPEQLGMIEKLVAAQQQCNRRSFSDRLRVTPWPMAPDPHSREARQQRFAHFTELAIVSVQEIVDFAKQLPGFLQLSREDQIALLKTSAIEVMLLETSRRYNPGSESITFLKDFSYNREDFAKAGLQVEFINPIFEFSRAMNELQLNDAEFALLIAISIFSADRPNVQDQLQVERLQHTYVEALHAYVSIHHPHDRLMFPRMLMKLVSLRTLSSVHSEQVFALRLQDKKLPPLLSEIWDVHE
Sequence of Transcriptional activator Myb (Homo sapiens) (P10242 whole entry, looked up): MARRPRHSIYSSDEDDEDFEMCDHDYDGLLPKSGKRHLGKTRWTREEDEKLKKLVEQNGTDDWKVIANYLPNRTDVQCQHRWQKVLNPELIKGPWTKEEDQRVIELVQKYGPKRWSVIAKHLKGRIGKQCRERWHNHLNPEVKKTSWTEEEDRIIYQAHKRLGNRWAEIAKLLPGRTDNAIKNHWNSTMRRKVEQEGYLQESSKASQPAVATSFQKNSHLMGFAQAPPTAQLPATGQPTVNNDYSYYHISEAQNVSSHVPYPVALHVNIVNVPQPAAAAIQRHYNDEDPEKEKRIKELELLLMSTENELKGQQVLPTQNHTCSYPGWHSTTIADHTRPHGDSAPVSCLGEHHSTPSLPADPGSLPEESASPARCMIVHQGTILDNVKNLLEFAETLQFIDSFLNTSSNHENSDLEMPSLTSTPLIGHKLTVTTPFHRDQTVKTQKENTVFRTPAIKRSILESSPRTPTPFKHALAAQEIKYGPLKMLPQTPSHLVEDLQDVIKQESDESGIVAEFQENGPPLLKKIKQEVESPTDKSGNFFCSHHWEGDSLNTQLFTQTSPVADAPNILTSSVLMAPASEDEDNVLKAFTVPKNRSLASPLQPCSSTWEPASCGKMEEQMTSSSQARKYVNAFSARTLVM
Sequence of Nuclear receptor subfamily 4 group A member 2 (Homo sapiens) (P43354 whole entry, looked up): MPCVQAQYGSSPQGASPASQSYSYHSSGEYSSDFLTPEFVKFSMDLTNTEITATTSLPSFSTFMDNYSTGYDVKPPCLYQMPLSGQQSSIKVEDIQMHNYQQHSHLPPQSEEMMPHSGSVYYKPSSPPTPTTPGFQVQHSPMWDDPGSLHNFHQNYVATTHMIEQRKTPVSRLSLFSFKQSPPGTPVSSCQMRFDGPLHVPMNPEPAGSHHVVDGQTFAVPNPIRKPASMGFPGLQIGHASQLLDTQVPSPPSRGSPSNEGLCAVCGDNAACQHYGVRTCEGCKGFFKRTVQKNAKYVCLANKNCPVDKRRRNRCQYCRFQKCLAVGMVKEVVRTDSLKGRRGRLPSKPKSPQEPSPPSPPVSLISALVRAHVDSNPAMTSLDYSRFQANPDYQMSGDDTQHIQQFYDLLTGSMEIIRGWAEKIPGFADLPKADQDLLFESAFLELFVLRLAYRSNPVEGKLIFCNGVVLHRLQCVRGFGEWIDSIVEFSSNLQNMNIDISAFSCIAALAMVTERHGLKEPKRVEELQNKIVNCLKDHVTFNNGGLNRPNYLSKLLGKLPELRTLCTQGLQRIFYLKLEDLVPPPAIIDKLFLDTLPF
Sequence of Cellular tumor antigen p53 (Homo sapiens) (P04637 whole entry, looked up, the tested form may be a part): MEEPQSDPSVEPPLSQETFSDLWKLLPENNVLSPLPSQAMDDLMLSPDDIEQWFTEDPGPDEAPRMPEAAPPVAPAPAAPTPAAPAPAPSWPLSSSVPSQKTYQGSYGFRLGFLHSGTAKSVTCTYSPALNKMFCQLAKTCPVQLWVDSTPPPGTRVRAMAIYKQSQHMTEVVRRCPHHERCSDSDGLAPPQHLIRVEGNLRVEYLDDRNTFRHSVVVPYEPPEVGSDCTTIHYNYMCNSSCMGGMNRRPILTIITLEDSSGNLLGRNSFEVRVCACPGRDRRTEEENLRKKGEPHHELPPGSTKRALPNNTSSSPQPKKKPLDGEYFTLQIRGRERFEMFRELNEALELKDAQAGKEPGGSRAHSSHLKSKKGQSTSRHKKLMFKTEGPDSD
Sequence of Nuclear respiratory factor 1 (Homo sapiens) (Q16656 whole entry, looked up): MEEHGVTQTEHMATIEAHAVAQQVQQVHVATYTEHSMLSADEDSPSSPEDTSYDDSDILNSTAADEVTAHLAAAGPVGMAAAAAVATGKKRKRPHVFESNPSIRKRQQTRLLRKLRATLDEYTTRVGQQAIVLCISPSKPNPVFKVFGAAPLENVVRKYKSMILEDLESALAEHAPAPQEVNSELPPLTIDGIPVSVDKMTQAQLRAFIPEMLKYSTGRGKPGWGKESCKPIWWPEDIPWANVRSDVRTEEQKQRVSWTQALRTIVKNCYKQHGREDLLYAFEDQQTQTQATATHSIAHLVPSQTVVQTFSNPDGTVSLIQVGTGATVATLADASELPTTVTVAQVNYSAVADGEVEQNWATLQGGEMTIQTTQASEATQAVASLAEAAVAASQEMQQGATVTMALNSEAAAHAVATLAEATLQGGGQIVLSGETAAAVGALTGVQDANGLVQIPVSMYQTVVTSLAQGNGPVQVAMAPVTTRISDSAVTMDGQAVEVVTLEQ
Sequence of Oxysterols receptor LXR-beta (Homo sapiens) (P55055 whole entry, looked up, the tested form may be a part): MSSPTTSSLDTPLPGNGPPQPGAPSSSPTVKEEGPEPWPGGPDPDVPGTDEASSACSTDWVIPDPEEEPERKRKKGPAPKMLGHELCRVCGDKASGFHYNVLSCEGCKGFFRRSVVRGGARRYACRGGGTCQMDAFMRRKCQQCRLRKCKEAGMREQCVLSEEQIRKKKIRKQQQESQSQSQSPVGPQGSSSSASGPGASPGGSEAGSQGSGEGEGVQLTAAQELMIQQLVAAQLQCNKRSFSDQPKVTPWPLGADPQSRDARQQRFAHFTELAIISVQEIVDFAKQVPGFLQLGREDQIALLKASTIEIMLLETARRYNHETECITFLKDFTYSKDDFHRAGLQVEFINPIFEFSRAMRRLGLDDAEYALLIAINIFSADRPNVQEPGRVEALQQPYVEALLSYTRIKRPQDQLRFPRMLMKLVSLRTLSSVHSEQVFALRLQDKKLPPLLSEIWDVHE
Sequence of Myc proto-oncogene protein (Homo sapiens) (P01106 whole entry, looked up): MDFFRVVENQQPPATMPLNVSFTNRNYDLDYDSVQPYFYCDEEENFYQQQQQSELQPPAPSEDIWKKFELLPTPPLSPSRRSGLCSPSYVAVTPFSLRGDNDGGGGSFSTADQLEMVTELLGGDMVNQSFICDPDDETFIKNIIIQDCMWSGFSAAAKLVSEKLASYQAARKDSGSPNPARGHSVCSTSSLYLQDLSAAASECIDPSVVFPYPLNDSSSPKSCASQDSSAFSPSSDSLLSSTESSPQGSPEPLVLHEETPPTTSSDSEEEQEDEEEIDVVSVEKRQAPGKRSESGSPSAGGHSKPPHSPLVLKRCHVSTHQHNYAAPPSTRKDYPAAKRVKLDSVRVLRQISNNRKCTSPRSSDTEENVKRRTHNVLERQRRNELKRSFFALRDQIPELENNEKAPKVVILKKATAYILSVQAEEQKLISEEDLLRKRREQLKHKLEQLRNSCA
Sequence of Hepatocyte nuclear factor 4-alpha (Homo sapiens) (P41235 whole entry, looked up, the tested form may be a part): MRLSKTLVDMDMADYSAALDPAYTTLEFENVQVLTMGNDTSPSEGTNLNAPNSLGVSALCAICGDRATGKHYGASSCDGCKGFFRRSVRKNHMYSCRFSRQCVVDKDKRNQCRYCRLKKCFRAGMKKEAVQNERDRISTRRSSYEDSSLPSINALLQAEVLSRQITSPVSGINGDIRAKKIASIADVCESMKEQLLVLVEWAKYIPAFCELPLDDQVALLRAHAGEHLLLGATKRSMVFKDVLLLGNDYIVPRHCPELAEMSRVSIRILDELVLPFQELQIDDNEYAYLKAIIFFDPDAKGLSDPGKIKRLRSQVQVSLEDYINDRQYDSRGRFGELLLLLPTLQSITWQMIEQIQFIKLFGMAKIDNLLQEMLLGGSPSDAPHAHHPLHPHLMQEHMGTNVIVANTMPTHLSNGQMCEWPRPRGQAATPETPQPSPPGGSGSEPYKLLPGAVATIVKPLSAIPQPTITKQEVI

Regarding `FC(F)(F)c1ccc(Cl)c(Cl)c1`, the outcome in [1], in assay [2], in assay [3], in assay [4], in assay [5] and in assay [6] was inactive. For the same compound, the compound was called inactive in assay [7], in assay [8], in assay [9] and in [10].
For the compound `CC(C)CCCC(C)(C)O`, the call in assay [1], in assay [11], in [3], in assay [4], in assay [5] and in assay [6] was inactive. In addition, the compound was called inactive in assay [7], in assay [8], in assay [9], in assay [10], in [12] and in assay [13]. The outcome in [14] was inactive.
As to `OC[C@@H](O)[C@H](O)[C@@H](O)[C@@H](O)CO`, the compound was called inactive in [1], in assay [2], in assay [11], in assay [3], in assay [4] and in assay [5]. Also, the compound was classed as inactive in [6], in assay [7], in assay [8] and in assay [9].
With `CCNC(=S)NCC`, the compound was called inactive in assay [1], in [15], in assay [16], in assay [11], in assay [17] and in assay [3]. For the same compound, the compound was classed as inactive in assay [4], in assay [5], in assay [6], in assay [8] and in assay [9].
Take `CCCCCCCCCCOC(=O)c1ccccc1C(=O)OCCCCCCCC`: the compound was called inactive in [1], in assay [2], in assay [3], in assay [4], in assay [5] and in [6]. The compound was called inactive in [7], in [8], in [9] and in [10].
With `CC(=O)OC/C=C(C)/C=C/C=C(C)/C=C/C1=C(C)CCCC1(C)C`, the compound was called inactive in assay [1], in [2], in assay [11], in [17], in [3] and in assay [5]. Also, the compound was called inactive in assay [6] and in [9]. In addition, the AC50 in assay [4] is 167 µM (active); in assay [7] it was 39.8 µM (active); in assay [8], 3.64 µM (active); in assay [10], 146 µM (active).
Regarding `C1CCCNCC1`, the call in [15], in assay [2], in [16], in assay [17], in assay [3] and in assay [4] was inactive. For the same compound, the outcome in assay [5], in assay [6], in assay [8] and in assay [9] was inactive.
For the compound `CC(C)(C)C1CCC(O)CC1` (stereo not given), the call in assay [1], in assay [15], in [16], in assay [3], in assay [4] and in [5] was inactive. For the same compound, the outcome in assay [6], in assay [7], in assay [8], in assay [9] and in assay [10] was inactive.
For `CC(=O)Nc1cc(S(=O)(=O)O)cc2cc(S(=O)(=O)O)c(N=Nc3ccccc3)c(O)c12`, the call in [1], in assay [15], in assay [16], in [11], in assay [3] and in assay [4] was inactive. The result in assay [5], in assay [6], in assay [8], in assay [9] and in assay [10] was inactive.
In the case of `CC12CCC(C1)C(C)(C)C2O` (stereo not given), the compound was called inactive in assay [15], in [2], in [16], in assay [17], in assay [3] and in assay [4]. Also, the compound was called inactive in [5], in assay [6], in [7], in assay [8], in [9] and in [10].
